Measured values reported in PubChem BioAssay (NCATS).
Results filed as inconclusive are left out. Activity calls are given as the source filed them. Unless noted, calls follow the shape of the dose curve; as a rule, active = well fitted curve in the direction sought with a large enough effect; inconclusive = small, poorly fitted or top-dose-only effect, or another doubt; inactive = no such curve, though single readings can be large; an effect the other way counts as inactive or inconclusive.

What was measured:
[1] = target: ATP-dependent 6-phosphofructokinase (Trypanosoma brucei brucei) (UniProt O15648); test: qHTS Assay to Find Inhibitors of T. brucei phosphofructokinase: hit validation (AID 492961);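 also: luminescence reports ADP formed as PFK phosphorylates fructose-6-phosphate with ATP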
Chain of ATP-dependent 6-phosphofructokinase (Trypanosoma brucei brucei) (O15648 whole entry, looked up): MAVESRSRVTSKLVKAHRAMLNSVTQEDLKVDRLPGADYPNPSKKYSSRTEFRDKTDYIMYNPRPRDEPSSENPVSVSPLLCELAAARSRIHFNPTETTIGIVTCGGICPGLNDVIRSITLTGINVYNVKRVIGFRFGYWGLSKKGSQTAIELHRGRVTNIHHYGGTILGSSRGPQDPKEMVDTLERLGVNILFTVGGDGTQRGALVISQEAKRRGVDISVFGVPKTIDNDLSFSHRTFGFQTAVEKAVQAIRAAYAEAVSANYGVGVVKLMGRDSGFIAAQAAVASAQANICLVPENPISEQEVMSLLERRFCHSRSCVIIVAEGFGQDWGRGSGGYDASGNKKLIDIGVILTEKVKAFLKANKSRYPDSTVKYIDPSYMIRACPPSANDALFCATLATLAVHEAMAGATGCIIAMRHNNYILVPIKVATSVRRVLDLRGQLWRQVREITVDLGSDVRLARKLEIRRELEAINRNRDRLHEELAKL
Method in brief: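 In this biochemical qHTS validation, titrated compounds were tested against 1.25 nM PFK with 0.1 mM ATP and 0.5 mM F6P. Percent activity came from controls lacking or containing enzyme.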

[2] = target: Ubiquitin carboxyl-terminal hydrolase 1 (Homo sapiens) (UniProt O94782); test: Inhibitors of USP1/UAF1: Pilot qHTS (AID 504865);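 also: rhodamine fluorescence freed from ubiquitin-rhodamine substrate followed over time; top concentration of the series differs between compounds; nearly all actives have a fitted effect of over 35% in size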
Chain of Ubiquitin carboxyl-terminal hydrolase 1 (Homo sapiens) (O94782 whole entry, looked up): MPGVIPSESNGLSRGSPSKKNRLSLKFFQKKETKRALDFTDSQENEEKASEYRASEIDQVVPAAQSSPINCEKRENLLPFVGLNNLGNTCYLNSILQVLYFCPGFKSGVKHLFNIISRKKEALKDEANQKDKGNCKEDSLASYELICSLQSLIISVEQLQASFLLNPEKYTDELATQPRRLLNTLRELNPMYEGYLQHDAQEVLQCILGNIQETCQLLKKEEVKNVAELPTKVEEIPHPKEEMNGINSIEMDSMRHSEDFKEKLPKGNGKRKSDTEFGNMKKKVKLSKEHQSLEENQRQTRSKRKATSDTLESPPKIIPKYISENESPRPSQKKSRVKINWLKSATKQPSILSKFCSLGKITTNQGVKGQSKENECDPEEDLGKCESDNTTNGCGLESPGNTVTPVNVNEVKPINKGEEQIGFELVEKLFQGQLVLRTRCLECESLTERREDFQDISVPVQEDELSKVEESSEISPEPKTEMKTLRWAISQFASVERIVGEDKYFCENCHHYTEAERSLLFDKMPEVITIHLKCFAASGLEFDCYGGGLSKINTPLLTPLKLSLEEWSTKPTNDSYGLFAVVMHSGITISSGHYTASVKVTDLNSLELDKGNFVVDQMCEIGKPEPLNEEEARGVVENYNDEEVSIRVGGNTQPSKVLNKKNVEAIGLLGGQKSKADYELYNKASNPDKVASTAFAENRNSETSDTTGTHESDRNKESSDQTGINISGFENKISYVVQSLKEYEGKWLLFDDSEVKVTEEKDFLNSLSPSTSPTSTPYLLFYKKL
Method in brief: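 USP1/UAF1 complex (1nM) preincubated with compound 15 min at room temperature, then Ub-Rho substrate (150nM final) added. Fluorescence read kinetically at 480/540 nm, 6 reads every 60 seconds. Buffer: 50mM HEPES pH 7.8, 0.5mM EDTA, 0.1 mg/ml BSA, 1mM TCEP, 0.01% Tween-20.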

[3] = S16 Schwann cell viability assay (CellTiter-Glo assay) (AID 624031);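 also: cellular ATP luminescence as a viability measure; nearly all actives have a fitted effect of over 70% in size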
Method in brief: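 CellTiter-Glo ATP luminescence counter-screen in untransfected S16 rat Schwann cells, 24h compound exposure at 37 degree Celsius after overnight seeding (500-750 cells/well); response scaled between cell-free wells and DMSO (0% activity), curves classed by r2 and magnitude.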

[4] = S16 Schwann cell PMP22 intronic element firefly luciferase assay (AID 624032); also: nearly all actives have a fitted effect of over 30% in size
Method in brief: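 Luciferase reporter of PMP22 intronic-element expression in stably transfected S16 rat Schwann cells, read by ONE-Glo luminescence after 24 h compound exposure at 37 C. Activity scaled between DMSO (0%) and positive-control PTC124; concentration-effect curves quality-classified.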

[5] = S16 Schwann cell PMP22 intronic element beta-lactamase assay (AID 624044; calls by dose curve; also: nearly all actives have a fitted effect of over 15% in size)
Method in brief: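 Rat S16 Schwann cells with beta-Lac driven by a PMP22 intronic element, compound-treated 24 h at 37 °C. LiveBLAzer FRET B/G read: 460 nm normalized to potassium clavulanate vs DMSO; 535 nm FRET as viability; concentration-effect curves classified.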

[6] = target: Rap guanine nucleotide exchange factor 3 (Homo sapiens) (UniProt O95398); test: Confirmatory qHTS for antagonist of cAMP-regulated guanine nucleotide exchange factor 3 (EPAC1) (AID 1645880); conditions: EPAC1 Rap1B-BODIPY-GDP exchange, fluorescence; activity, negative = inhibition: at 115 µM (top of the series); also: nearly all actives have a fitted effect of over 55% in size
Chain of Rap guanine nucleotide exchange factor 3 (Homo sapiens) (O95398 whole entry, looked up): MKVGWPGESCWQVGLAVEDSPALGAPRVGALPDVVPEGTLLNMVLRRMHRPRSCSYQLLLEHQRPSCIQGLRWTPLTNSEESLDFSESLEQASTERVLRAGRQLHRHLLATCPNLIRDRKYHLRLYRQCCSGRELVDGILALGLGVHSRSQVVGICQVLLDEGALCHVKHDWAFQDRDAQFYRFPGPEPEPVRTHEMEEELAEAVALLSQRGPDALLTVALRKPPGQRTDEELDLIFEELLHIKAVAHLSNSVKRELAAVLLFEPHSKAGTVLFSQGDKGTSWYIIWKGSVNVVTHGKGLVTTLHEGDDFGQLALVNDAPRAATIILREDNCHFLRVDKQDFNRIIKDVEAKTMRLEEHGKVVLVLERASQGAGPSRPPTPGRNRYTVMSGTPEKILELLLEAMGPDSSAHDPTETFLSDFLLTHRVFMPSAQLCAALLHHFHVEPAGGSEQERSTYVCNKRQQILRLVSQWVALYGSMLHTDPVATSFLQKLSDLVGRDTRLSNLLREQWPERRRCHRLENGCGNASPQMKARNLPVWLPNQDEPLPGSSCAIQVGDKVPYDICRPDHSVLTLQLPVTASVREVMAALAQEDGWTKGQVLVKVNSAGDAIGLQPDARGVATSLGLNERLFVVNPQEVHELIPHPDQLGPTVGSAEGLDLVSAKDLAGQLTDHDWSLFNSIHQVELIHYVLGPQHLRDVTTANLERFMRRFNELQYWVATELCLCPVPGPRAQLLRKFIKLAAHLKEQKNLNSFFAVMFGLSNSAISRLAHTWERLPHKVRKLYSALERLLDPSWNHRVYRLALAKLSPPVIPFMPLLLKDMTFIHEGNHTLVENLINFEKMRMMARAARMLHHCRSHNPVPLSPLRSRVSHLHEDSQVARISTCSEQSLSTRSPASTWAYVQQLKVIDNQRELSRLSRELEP
Method in brief: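 Nucleotide exchange uses 100 nM EPAC1, 250 nM RAP1B-BODIPY-GDP and 50 uM GDP, with compounds in a concentration-titration series. After 5 min at room temperature, fluorescence (480 nm ex/540 nm em) is read every 5 min for 30 min. Data are normalized to control ATA and DMSO.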

[7] = target: Rap guanine nucleotide exchange factor 3 (Homo sapiens) (UniProt O95398); test: Confirmatory qHTS for agonist of cAMP-regulated guanine nucleotide exchange factor 3 (EPAC1) (AID 1645881);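 also: EPAC1 catalysed release of BODIPY-GDP from Rap1B seen as fluorescence loss; nearly all actives have a fitted effect of over 75% in size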
[8] = target: Rap guanine nucleotide exchange factor 3 (Homo sapiens) (UniProt O95398); test: Counterscreen qHTS for antagonist of cAMP-regulated guanine nucleotide exchange factor 3 (EPAC1) (AID 1645888);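 also: fluorescence loss as bound BODIPY-GDP is released from Rap1B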
Method in brief: (§1)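 Rap1B-BODIPY-GDP 250 nM + GDP 50 uM; cpds 7-pt, final 9.74 nM–152 uM (activator mode) or from 7.32 nM upwards (inhibitor mode); RT; FI 480/540 nm at 5 and 30 min, then ± cAMP, reread.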

[9] = target: Rap guanine nucleotide exchange factor 3 (Homo sapiens) (UniProt O95398); test: Counterscreen qHTS for agonist of cAMP-regulated guanine nucleotide exchange factor 3 (EPAC1) (AID 1645889); also: nearly all actives have a fitted effect of over 40% in size
Method in brief: as §1

[10] = qHTS profiling for inhibitors of Plasmodium falciparum proliferation (AID 504749); also: nearly all actives have a fitted effect of over 60% in size; also: potency is read from the fitted curve at half-maximal effect; conditions: P. falciparum in erythrocytes, SYBR Green DNA, 72 h; parasite line A
Method in brief: (§2)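 Infected RBCs, 0.3% parasitemia/2.5% Hct final; cpd 72 h, 37 C, 5% CO2; lysis buffer with saponin/triton/SYBR Green I, o/n RT dark; FI 485/535; norm. to artemisinin (0.29 uM) and DMSO.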

7G8 = test: as above; conditions: P. falciparum in erythrocytes, SYBR Green DNA, 72 h; series mostly up to 28.7 µM
Method in brief: as §2

AA1029 = test: as above; conditions: P. falciparum in erythrocytes, SYBR Green DNA, 72 h; series mostly up to 28.7 µM
Method in brief: as §2

AS120 = test: as above; conditions: P. falciparum in erythrocytes, SYBR Green DNA, 72 h; series mostly up to 28.7 µM
Method in brief: as §2

ATS189 = test: as above; conditions: P. falciparum in erythrocytes, SYBR Green DNA, 72 h; series mostly up to 28.7 µM
Method in brief: as §2

ATS95 = test: as above; conditions: P. falciparum in erythrocytes, SYBR Green DNA, 72 h; series mostly up to 28.7 µM
Method in brief: as §2

C2A = test: as above; conditions: P. falciparum in erythrocytes, SYBR Green DNA, 72 h; series mostly up to 28.7 µM
Method in brief: as §2

CP185 = test: as above; conditions: P. falciparum in erythrocytes, SYBR Green DNA, 72 h; series mostly up to 28.7 µM
Method in brief: as §2

CP191 = test: as above; conditions: P. falciparum in erythrocytes, SYBR Green DNA, 72 h; series mostly up to 28.7 µM
Method in brief: as §2

CP192 = test: as above; conditions: P. falciparum in erythrocytes, SYBR Green DNA, 72 h; series mostly up to 28.7 µM
Method in brief: as §2

CP194 = test: as above; conditions: P. falciparum in erythrocytes, SYBR Green DNA, 72 h; series mostly up to 28.7 µM
Method in brief: as §2

CP217 = test: as above; conditions: P. falciparum in erythrocytes, SYBR Green DNA, 72 h; series mostly up to 28.7 µM
Method in brief: as §2

CP237 = test: as above; conditions: P. falciparum in erythrocytes, SYBR Green DNA, 72 h; series mostly up to 28.7 µM
Method in brief: as §2

CP238 = test: as above; conditions: P. falciparum in erythrocytes, SYBR Green DNA, 72 h; series mostly up to 28.7 µM
Method in brief: as §2

CP247 = test: as above; conditions: P. falciparum in erythrocytes, SYBR Green DNA, 72 h; series mostly up to 28.7 µM
Method in brief: as §2

CP252 = test: as above; conditions: P. falciparum in erythrocytes, SYBR Green DNA, 72 h; series mostly up to 28.7 µM
Method in brief: as §2

CP256 = test: as above; conditions: P. falciparum in erythrocytes, SYBR Green DNA, 72 h; series mostly up to 28.7 µM
Method in brief: as §2

CP260 = test: as above; conditions: P. falciparum in erythrocytes, SYBR Green DNA, 72 h; series mostly up to 28.7 µM
Method in brief: as §2

CP262 = test: as above; conditions: P. falciparum in erythrocytes, SYBR Green DNA, 72 h; series mostly up to 28.7 µM
Method in brief: as §2

CP265 = test: as above; conditions: P. falciparum in erythrocytes, SYBR Green DNA, 72 h; series mostly up to 28.7 µM
Method in brief: as §2

CP269 = test: as above; conditions: P. falciparum in erythrocytes, SYBR Green DNA, 72 h; series mostly up to 28.7 µM
Method in brief: as §2

CP286 = test: as above; conditions: P. falciparum in erythrocytes, SYBR Green DNA, 72 h; series mostly up to 28.7 µM
Method in brief: as §2

CP297 = test: as above; conditions: P. falciparum in erythrocytes, SYBR Green DNA, 72 h; series mostly up to 28.7 µM
Method in brief: as §2

CP335 = test: as above; conditions: P. falciparum in erythrocytes, SYBR Green DNA, 72 h; series mostly up to 28.7 µM
Method in brief: as §2

DFO2036 = test: as above; conditions: P. falciparum in erythrocytes, SYBR Green DNA, 72 h; series mostly up to 28.7 µM
Method in brief: as §2

DIV14 = test: as above; conditions: P. falciparum in erythrocytes, SYBR Green DNA, 72 h; series mostly up to 28.7 µM
Method in brief: as §2

DIV17 = test: as above; conditions: P. falciparum in erythrocytes, SYBR Green DNA, 72 h; series mostly up to 28.7 µM
Method in brief: as §2

Dd2 = test: as above; conditions: P. falciparum in erythrocytes, SYBR Green DNA, 72 h; series mostly up to 28.7 µM
Method in brief: as §2

ECU = test: as above; conditions: P. falciparum in erythrocytes, SYBR Green DNA, 72 h; series mostly up to 28.7 µM
Method in brief: as §2

FAB9 = test: as above; conditions: P. falciparum in erythrocytes, SYBR Green DNA, 72 h; series mostly up to 28.7 µM
Method in brief: as §2

GB4 = test: as above; conditions: P. falciparum in erythrocytes, SYBR Green DNA, 72 h; series mostly up to 28.7 µM
Method in brief: as §2

ICS = test: as above; conditions: P. falciparum in erythrocytes, SYBR Green DNA, 72 h; series mostly up to 28.7 µM
Method in brief: as §2

JCK = test: as above; conditions: P. falciparum in erythrocytes, SYBR Green DNA, 72 h; series mostly up to 28.7 µM
Method in brief: as §2

N140 = test: as above; conditions: P. falciparum in erythrocytes, SYBR Green DNA, 72 h; series mostly up to 28.7 µM
Method in brief: as §2

P93_24 = test: as above; conditions: P. falciparum in erythrocytes, SYBR Green DNA, 72 h; series mostly up to 28.7 µM
Method in brief: as §2

P94_40 = test: as above; conditions: P. falciparum in erythrocytes, SYBR Green DNA, 72 h; series mostly up to 28.7 µM
Method in brief: as §2

PC49 = test: as above; conditions: P. falciparum in erythrocytes, SYBR Green DNA, 72 h; series mostly up to 28.7 µM
Method in brief: as §2

SC27B = test: as above; conditions: P. falciparum in erythrocytes, SYBR Green DNA, 72 h; series mostly up to 28.7 µM
Method in brief: as §2

TAB109 = test: as above; conditions: P. falciparum in erythrocytes, SYBR Green DNA, 72 h; series mostly up to 28.7 µM
Method in brief: as §2

TAB113 = test: as above; conditions: P. falciparum in erythrocytes, SYBR Green DNA, 72 h; series mostly up to 28.7 µM
Method in brief: as §2

TAB165 = test: as above; conditions: P. falciparum in erythrocytes, SYBR Green DNA, 72 h; series mostly up to 28.7 µM
Method in brief: as §2

W2 = test: as above; conditions: P. falciparum in erythrocytes, SYBR Green DNA, 72 h; series mostly up to 28.7 µM
Method in brief: as §2

Measured: Potency

C=C[C@]1(C)C[C@@H](OC(=O)CSCCN(CC)CC)[C@]2(C)C(C)CC[C@]3(CCC(=O)[C@H]32)[C@@H](C)[C@@H]1O (stereo partly specified)
active: [10] 10 µM | 7G8 11.2 µM | AA1029 5.01 µM | AS120 10 µM | ATS189 8.91 µM | ATS95 7.94 µM | C2A 11.2 µM | CP185 5.01 µM | CP191 7.94 µM | CP194 7.57 µM | CP217 10 µM | CP237 8.91 µM | CP238 11.2 µM | CP247 6.31 µM | CP252 7.08 µM | CP256 8.91 µM | CP260 5.62 µM | CP265 8.91 µM | CP269 6.75 µM | CP286 3.55 µM | CP297 6.75 µM | CP335 5.36 µM | DFO2036 10 µM | DIV14 15.1 µM | DIV17 13.5 µM | Dd2 3.16 µM | ECU 12.6 µM | GB4 6.75 µM | ICS 3.98 µM | N140 8.91 µM | P93_24 5.01 µM | P94_40 4.47 µM | SC27B 7.94 µM | TAB109 3.98 µM | TAB113 11.2 µM | TAB165 7.08 µM | W2 2.13 µM
inactive: [1] | [2] | [3] | [4] | [5] | [6] | [7] | [8] | [9] | CP192 | CP262 | FAB9 | JCK | PC49
